The source of these data is PubChem BioAssay (EPA / NIEHS).

Read-out in assay [1]: solute carrier (SLCO1B1), SLCO1B1 (gene 10599)
Put plainly: LTEA_HepaRG_SLCO1B1: Life Technologies and Expression Analysis (LTEA) Assay for solute carrier (SLCO1B1) using HepaRG (AID 2283530; active = hit-call score of the fitted dose curve at least 0.9, where 1 is the maximum; inactive = score below 0.9). Conditions: mRNA level, 48 h; actives raise or lower the signal. In a few lines: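 Differentiated human HepaRG cells were exposed for 48 h in serum-free induction medium to eight half-log concentrations, top 100 uM, in 0.5% DMSO. SLCO1B1 mRNA was measured by qRT-PCR, normalized to ACTB, GAPDH and POLR2A, and fitted bidirectionally against DMSO.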

Read-out in assay [2]: sulfotransferase 2A1 (SULT2A1), SULT2A1 (gene 6822)
Put plainly: LTEA_HepaRG_SULT2A1: Life Technologies and Expression Analysis (LTEA) Assay for sulfotransferase 2A1 (SULT2A1) using HepaRG (AID 2283531; active = hit-call score of the fitted dose curve at least 0.9, where 1 is the maximum; inactive = score below 0.9). Conditions: mRNA level, 48 h; actives raise or lower the signal. The procedure, abridged:
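HepaRG human liver cells, 48 h exposure in serum-free induction medium to 8 half-log concentrations topping at 100 µM (0.5% DMSO), duplicate wells. SULT2A1 mRNA measured by TaqMan qRT-PCR, normalized to ACTB/GAPDH/POLR2A; bidirectional fit against DMSO.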

Read-out in assay [3]: Transforming Growth Factor (TGFA), TGFA (gene 7039)
Briefly: LTEA_HepaRG_TGFA: Life Technologies and Expression Analysis (LTEA) Assay for Transforming Growth Factor (TGFA) using HepaRG (AID 2283532; active = hit-call score of the fitted dose curve at least 0.9, where 1 is the maximum; inactive = score below 0.9). The settings on record: mRNA level, 48 h; actives raise or lower the signal. In a few lines:
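Differentiated human HepaRG cells, plated 48 h then switched to serum-free induction medium, were exposed in duplicate for 48 h to 8-point half-log series from 100 uM in 0.5% DMSO. TGFA mRNA measured by qRT-PCR, normalized to ACTB/GAPDH/POLR2A, bidirectional fit versus DMSO.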

Read-out in assay [4]: Transforming Growth Factor (TGFB1), TGFB1 (gene 7040)
Put plainly: LTEA_HepaRG_TGFB1: Life Technologies and Expression Analysis (LTEA) Assay for Transforming Growth Factor (TGFB1) Transporter using HepaRG (AID 2283533; active = hit-call score of the fitted dose curve at least 0.9, where 1 is the maximum; inactive = score below 0.9). Conditions: mRNA level, 48 h; actives raise or lower the signal. The procedure, abridged:
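Differentiated HepaRG cells exposed 48 hr in serum-free induction medium to eight half-log concentrations up to 100 uM (0.5% DMSO), duplicate; TGFB1 mRNA by TaqMan qRT-PCR normalised to ACTB, GAPDH, POLR2A; bidirectional fit against DMSO.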

Read-out in assay [5]: Tumor necrosis factor receptor 1 (TNFRSF1A), TNFRSF1A (gene 7132)
Put plainly: LTEA_HepaRG_TNFRSF1A: Life Technologies and Expression Analysis (LTEA) Assay for Tumor necrosis factor receptor 1 (TNFRSF1A) using HepaRG (AID 2283535; active = hit-call score of the fitted dose curve at least 0.9, where 1 is the maximum; inactive = score below 0.9). The settings on record: mRNA level, 48 h; actives raise or lower the signal. The procedure, abridged: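 Differentiated HepaRG cells in serum-free induction medium, exposed 48 h in duplicate to 8 half-log concentrations up to 100 uM in 0.5% DMSO. TNFRSF1A mRNA by Fluidigm TaqMan qRT-PCR, normalized to ACTB, GAPDH, POLR2A; bidirectional fit.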

Read-out in assay [6]: Thyroid Hormone Responsive (THRSP), THRSP (gene 7069)
Briefly: LTEA_HepaRG_THRSP: Life Technologies and Expression Analysis (LTEA) Assay for Thyroid Hormone Responsive (THRSP) using HepaRG (AID 2283536; active = hit-call score of the fitted dose curve at least 0.9, where 1 is the maximum; inactive = score below 0.9). The settings on record: mRNA level, 48 h; actives raise or lower the signal. In a few lines: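 Differentiated human HepaRG cells were exposed in duplicate for 48 h in serum-free induction medium to eight concentrations (top 100 uM, half-log steps, 0.5% DMSO). Expression was quantified by TaqMan qRT-PCR, normalized to ACTB, GAPDH and POLR2A, with bidirectional fitting against DMSO.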

Read-out in assay [7]: UDP glucuronosyltransferase (UGT1A1), UGT1A1 (gene 54658)
Put plainly: LTEA_HepaRG_UGT1A1: Life Technologies and Expression Analysis (LTEA) Assay for UDP glucuronosyltransferase (UGT1A1) using HepaRG (AID 2283538; active = hit-call score of the fitted dose curve at least 0.9, where 1 is the maximum; inactive = score below 0.9). The settings on record: mRNA level, 48 h; actives raise or lower the signal. In a few lines: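 Human liver HepaRG cultures receive test chemical for 48 h, up to 100 uM in 0.5% DMSO, with phenobarbital induction controls. UGT1A1 mRNA is measured by qRT-PCR and normalized to ACTB, GAPDH and POLR2A.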

Read-out in assay [8]: UDP glucuronosyltransferase (UGT1A6), UGT1A6 (gene 54578)
Briefly: LTEA_HepaRG_UGT1A6: Life Technologies and Expression Analysis (LTEA) Assay for UDP glucuronosyltransferase (UGT1A6) using HepaRG (AID 2283539; active = hit-call score of the fitted dose curve at least 0.9, where 1 is the maximum; inactive = score below 0.9). The settings on record: mRNA level, 48 h; actives raise or lower the signal. In a few lines: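 Differentiated HepaRG cells, ~100,000/well, were exposed for 48 h in serum-free induction medium with 0.5% DMSO to 8-point half-log series topping at 100 uM, in duplicate. mRNA measured by Fluidigm TaqMan qRT-PCR, normalized to ACTB, GAPDH and POLR2A.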

Read-out in assay [9]: X-box binding protein 1 (XBP1), XBP1 (gene 7494)
Briefly: LTEA_HepaRG_XBP1: Life Technologies and Expression Analysis (LTEA) Assay for X-box binding protein 1 (XBP1) using HepaRG (AID 2283540; active = hit-call score of the fitted dose curve at least 0.9, where 1 is the maximum; inactive = score below 0.9). Conditions: mRNA level, 48 h; actives raise or lower the signal. The procedure, abridged: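 Differentiated human HepaRG cells in serum-free induction medium exposed 48 h in duplicate to eight half-log concentrations up to 100 uM in 0.5% DMSO. XBP1 mRNA measured by Fluidigm TaqMan qRT-PCR, normalized to ACTB, GAPDH, POLR2A; bidirectional fitting against DMSO.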

The nature of assay [10]: LTEA_HepaRG_LDH_cytotoxicity: Cytotoxicity Assessment in the Life Technologies and Expression Analysis (LTEA) Assay (AID 2283563).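 As to AC50: LDH activity released into spent culture medium as a marker of cell death.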 The procedure, abridged: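 Differentiated HepaRG cells in serum-free induction medium, exposed 48 h in duplicate to 8 half-log concentrations up to 100 uM in 0.5% DMSO. Cytotoxicity from LDH measured in spent medium, fit relative to DMSO.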
A short description of assay [11]: ATG_XTT_Cytotoxicity: Cytotoxicity Assessment in the Attagene TRANS-FACTORIAL HepG2 Assay (AID 2283584). The procedure, abridged:
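HepG2 cells transiently transfected with GAL4-UAS multiple reporter units, dosed 24 h; cytotoxicity read by XTT as loss of signal versus DMSO baseline.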

Assay [12] addresses Cellular tumor antigen p53 (Homo sapiens) (UniProt P04637). Briefly: TOX21_p53_BLA_p2_ratio: Tox21 HCT-116 p53 Agonism Beta-lactamase Assay, Ratio, Phase 2 (AID 2283592). In a few lines:
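HCT-116 cells with p53-responsive beta-lactamase reporter, 4000 cells/well, preincubated 5 h, then compound in DMSO (217-fold dilution) for 16 h at 37C. CCF4-AM substrate 2 h at room temperature; 460/530 nm emission ratio fitted upward versus DMSO.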

Assay [13] can be described thus: TOX21_p53_BLA_p3_viability: Viability Assessment in the Tox21 HCT-116 p53 Agonism Beta-lactamase Assay, Phase 3 (AID 2283593).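 Also: cells exposed to compound for 16 h before reading.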 In a few lines: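 HCT-116 cells (4000/well) rested 5 h at 37C, then got DMSO compounds by pin tool (217-fold dilution) for 16 h at 37C, 5% CO2. After the bla read, CellTiter-Glo was added and luminescence read at 30 min, room temperature.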

Assay [14] in a line: TOX21_p53_BLA_p4_viability: Viability Assessment in the Tox21 HCT-116 p53 Agonism Beta-lactamase Assay, Phase 4 (AID 2283597).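 Also: hits lower the luminescence signal meaning cytotoxicity.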 In a few lines: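 HCT-116 p53-bla cells, 4000/well, dosed after 5 h attachment and incubated 16 h at 37 °C, 5% CO2. Viability from CellTiter-Glo ATP luminescence after 30 min at room temperature, taken after the beta-lactamase read; loss of signal indicates cytotoxicity.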

The nature of assay [15]: TOX21_p53_BLA_p5_viability: Viability Assessment in the Tox21 HCT-116 p53 Agonism Beta-lactamase Assay, Phase 5 (AID 2283600). The procedure, abridged: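 HCT-116 p53 beta-lactamase reporter cells, 4000/well, were exposed to compound (pin transfer, 217-fold dilution) for 16 hours at 37C. Cellular ATP was read by CellTiter-Glo luminescence after 30 min at room temperature.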

In assay [16] the target is Cellular tumor antigen p53 (Homo sapiens) (UniProt P04637). Put plainly: TOX21_p53_BLA_p4_ratio: Tox21 HCT-116 p53 Agonism Beta-lactamase Assay, Ratio, Phase 4 (AID 2283601). The procedure, abridged:
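HCT116 cells carrying an inducible beta-lactamase reporter were plated at 4000 cells/well, rested 5 h, then exposed to compounds in DMSO (217-fold dilution) for 16 h at 37C. CCF4-AM substrate was loaded 2 h at room temperature; 460/530 nm emission ratio scored gain-of-signal versus DMSO.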

The nature of assay [17]: Tanguay_ZF_120hpf_MORT_legacy: (Legacy) Oregon State University Tanguay Lab 120 Hour Post-fertilization zebrafish Assay for Mortality (AID 2283633).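 As to AC50: fitted as increase in binary mortality versus DMSO negative control.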 The procedure, abridged:
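Dechorionated Tropical 5D wild-type zebrafish embryos, one per well from 6 hpf, static exposure in 0.64% DMSO at 28C until 120 hpf. Mortality scored as binary by brightfield microscopy at 24 and 120 hpf.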

Assay [18] is described as follows: TOX21_p53_BLA_p2_viability: Viability Assessment in the Tox21 HCT-116 p53 Agonism Beta-lactamase Assay, Phase 2 (AID 2283591).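 Also: compound exposure lasted 16 h at 37 °C; actives lower the ATP signal meaning cytotoxicity.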 The procedure, abridged: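 HCT-116 p53-bla cells (4000/well) rested 5 h at 37C, then received compounds in DMSO (217-fold dilution) for 16 h at 37C, 5% CO2. After the CCF4 read, CellTiter-Glo was added; ATP luminescence was read after 30 min at room temperature.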

Assay [19] addresses Cellular tumor antigen p53 (Homo sapiens) (UniProt P04637). Put plainly: TOX21_p53_BLA_p3_ratio: Tox21 HCT-116 p53 Agonism Beta-lactamase Assay, Ratio, Phase 3 (AID 2283596). The procedure, abridged: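 HCT116 p53-bla cells (4000/well) given compound in DMSO (217-fold dilution) after 5 h, incubated 16 h at 37C. CCF4-AM substrate 2 h at room temperature; 460/530 nm emission ratio, gain fitted against DMSO.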

Assay [20] shares this target. Put plainly: TOX21_p53_BLA_p5_ratio: Tox21 HCT-116 p53 Agonism Beta-lactamase Assay, Ratio, Phase 5 (AID 2283599). In a few lines:
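HCT-116 cells carrying a p53-inducible beta-lactamase reporter were seeded at 4000 cells/well and dosed after 5 h with compound in DMSO (217-fold dilution). After 16 h at 37C, CCF4-AM substrate was added for 2 h, and the 460/530 nm emission ratio was scored as gain-of-signal versus DMSO.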

The structures appear in SMILES notation. “And” between values parts separate entries of the source, which are not always exact repeats. Equal entries are not always repeated. Results filed as inconclusive are left out. Where a structure was tested more than once in an assay, its records may differ in their call. The source made the active and inactive calls. The calls were made as follows, unless noted: active = hit-call score of the fitted dose curve at least 0.9, where 1 is the maximum; inconclusive = response in the unintended direction; inactive = score below 0.9.

A word on the AC50: it is the concentration at which the activity in the assay is half-maximal.

Cellular tumor antigen p53 (Homo sapiens), sequence (P04637 whole entry, looked up): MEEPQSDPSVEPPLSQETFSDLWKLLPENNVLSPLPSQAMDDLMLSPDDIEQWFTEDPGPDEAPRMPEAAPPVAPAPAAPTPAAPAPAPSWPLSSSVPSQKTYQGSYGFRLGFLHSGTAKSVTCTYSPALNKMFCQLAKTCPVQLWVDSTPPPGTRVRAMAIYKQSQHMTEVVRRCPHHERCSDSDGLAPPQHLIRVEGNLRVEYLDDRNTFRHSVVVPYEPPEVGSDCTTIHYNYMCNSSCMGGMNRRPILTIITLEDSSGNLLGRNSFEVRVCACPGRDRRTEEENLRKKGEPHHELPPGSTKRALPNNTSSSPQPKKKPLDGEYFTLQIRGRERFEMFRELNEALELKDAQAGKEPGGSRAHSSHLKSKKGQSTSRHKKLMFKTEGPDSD

`ClC1(Cl)C2(Cl)C3(Cl)C4(Cl)C(Cl)(Cl)C5(Cl)C3(Cl)C1(Cl)C5(Cl)C24Cl` (configuration not stated): the call in assay [1], in [2], in assay [3], in assay [4], in assay [5] and in assay [6] was inactive. Besides, the result in [7], in assay [8], in assay [9], in assay [10], in [11] and in assay [12] was inactive. Also, the compound was called inactive in [13], in assay [14], in assay [15], in [16] and in [17].
Take `CC(C)(c1ccccc1)c1ccc(O)c(C(C)(C)c2ccccc2)c1`: the AC50 is 74.4 µM (active) in assay [1]; 86.3 µM (active) in assay [2]; 12.7 µM (active) in assay [6]; 12.2 µM (active) in assay [7]; 72.2 µM (active) in [10]; 11.4 µM (active) and 20.3 µM (active) in assay [18]. The AC50 in [12] is 43.2 µM (active) and 46.9 µM (active); in [13], 40.5 µM (active) and 53.8 µM (active); in assay [19], 80.6 µM (active) and 83.7 µM (active); in assay [14] it was 12.1 µM (active) and 16.6 µM (active); in assay [20], 73.6 µM (active) and 51.9 µM (active); in assay [15], 39.1 µM (active) and 24.3 µM (active). Further, the AC50 in [16] is 37.5 µM (active) and 29 µM (active). Moreover, the outcome in assay [3], in assay [4], in assay [5], in [8], in [9] and in assay [17] was inactive.
Regarding `CCc1ccccc1C`, in assay [11], the compound was classed as inactive.
As to `Cn1sc(Cl)cc1=O`, the compound was classed as inactive in assay [1], in assay [2], in [3], in [4], in assay [5] and in assay [6]. For the same compound, the compound was classed as inactive in assay [7], in [8], in assay [9], in assay [10], in [11] and in assay [18]. Also, the result in [12], in assay [13], in assay [19], in assay [20], in assay [15] and in [16] was inactive. Also, the AC50 in [13] was 29.8 µM (active); in [17] it was 25.7 µM (active).
Take `C=CC(=O)OCCCCCC(C)C`: the compound was classed as inactive in assay [1], in assay [2], in [3], in [4], in assay [5] and in [6]. Also, the result in [7], in [8], in assay [9], in [10], in [18] and in assay [13] was inactive. Moreover, the outcome in assay [19], in assay [14], in assay [20], in assay [15], in assay [16] and in assay [17] was inactive.
With `NC(=O)O`, the compound was classed as inactive in [1], in assay [2], in assay [3], in assay [4], in [5] and in assay [6]. Moreover, the compound was classed as inactive in assay [7], in assay [8], in [9], in assay [10], in [11] and in assay [12]. The outcome in assay [20], in assay [15], in [16] and in assay [17] was inactive.
For `C[C@]12CC[C@H](O)CC1=CC[C@@H]1[C@@H]2CC[C@]2(C)C(=O)CC[C@@H]12`, the result in assay [11] was inactive.
